Reference: PubChem BioAssay AID602478 (National Center for Advancing Translational Sciences (NCATS), 2012)
Results filed as inconclusive are left out. A call without a number means that no potency is given here. The source made the active and inactive calls. Calls follow the shape of the dose curve; as a rule, active = well fitted activation curve with a large enough effect; inconclusive = small, poorly fitted or top-dose-only effect; inactive = flat fitted curve, though single readings scatter.

Target: Luciferin 4-monooxygenase (Photinus pyralis) (UniProt P08659)
Assay: FLuc inhibitory activity for the follow-up compounds in a cell-based translational read-through assay (72 hour incubation)
Details: GripTite 293 FLucUGA read-through, luminescence; series mostly up to 38.3 µM
Description: NCGC Assay Overview: Firefly (Photinus pyralis) luciferase is one of the most commonly used transcriptional reporters. It is considered one of the more dynamically responsive reporters - that is, responsive to changes in reporter transcription - as it requires no post-translational modifications and is enzymatically active directly after protein synthesis (Wood, 1998). With no endogenous expression in mammalian cells and without the requirement of external excitation, it offers very little background signal, thus generally providing excellent signal to background for most assays. Previous profiling work to determine the prevalence of compounds that affect FLuc enzymatic activity (PubChem AID 411) identified that ~3% of the MLSMR library (then at ~72K) inhibited FLuc (Auld et al., 2008). […] Of the compounds identified in this profile that inhibited FLuc, 151 compounds were selected for further analysis, in an effort to better understand their mode of inhibiting FLuc. The assay described here was to determine the activity of the compounds in a cell-based firefly luciferase reporter gene assay originally designed to identify compounds that enchanced translational read-through of a FLuc cDNA that contained a premature stop codon (Auld et al., 2009; Auld et al., 2010). Compounds that enhance translational read-through or compounds that stabilize FLuc intracellularly are identified as active compounds in the assay.
NCGC Assay Protocol Summary: Reagents: Transient transfection of FlucUGA construct: TransFast Transfection Reagent (Promega #E2431); FLucUGA construct (refer to Auld et al., 2009) #GripTite 293 MSR Cell Line (Invitrogen #R795-07) #Complete growth media: DMEM (Invitrogen #11965), 10% HIFBS, 0.1mM MEM NEAA, 5mL/L pen-strep (of 5000U/mL stock), 600ug/mL Geneticin #Assay media: DMEM without phenol red (Invitrogen #21063), 5% charcoal-stripped HIFBS (Hyclone #SH30071.03), 0.1mM MEM NEAA In-house detection reagent: 300mM Tris-HCl, 300mM Trizma base, 300mM MgCl, 1% Triton-X100, 5mM DTT, 500uM Coenzyme A trilithium salt (Sigma #C3019),450uM ATP (Sigma #A7699), 1mM D-luciferin sodium salt monohydrate (Biosynth #L8240) Control compounds used were two known firefly luciferase inhibitors (3-(5-(3-chlorophenyl)-1,2,4-oxadiazol-3-yl)benzoic acid and 5-(2-fluorophenyl)-3-phenyl-1,2,4-oxadiazole), and DMSO. Assay Summary: Transient transfection of FlucUGA construct: Day 1: GripTite cells were plated in T175 flasks at a density of 1.75 x 10^7 cells/T175 flask in complete growth media without Geneticin and allowed to grow ON in a 37 degrees Celsius incubator. Day 2: Cells in T175 flask were transfected - with 10ug of DNA and 30uL Transfast in 12mL complete growth media without serum and without Geneticin for 4 hours at 37 degrees Celsius. After incubation, cells were trypsinized, spun down, and resuspended to a concentration of 3.3 x 10^5 cells/mL in assay media. 6uL of cells in assay buffer were dispensed at 2000cells/well (3.3 x 10^5 cells/mL) into Greiner solid-white TC-treated 1536-well plates using a Multidrop Combi (Thermo Fisher Scientific). Plates were incubated for one hour at 37 degree Celsius, 95% humidity, 5% CO2. These assay plates were then treated with 23nL of compound or DMSO using a Kalypsys pin tool, which allows for delivery of a 12-point titration of each compound to the assay plate, with a final compound concentration ranging from approximately ~38uM to 0.2nM. Assay plates were then incubated for 72 hours. After incubation, plates were washed three times with DPBS (7uL/well). After the third wash, 6uL of DPBS was added to each well. 3uL of 3X luciferase detection reagent was then added to each well using a flying reagent dispenser (FRD). After a 15 minute incubation to allow for cell lysis, luciferase activity was measured using a ViewLux CCD imager (PerkinElmer), with an average exposure time of 2-12 seconds.

Luciferin 4-monooxygenase (Photinus pyralis), sequence (P08659 whole entry, looked up): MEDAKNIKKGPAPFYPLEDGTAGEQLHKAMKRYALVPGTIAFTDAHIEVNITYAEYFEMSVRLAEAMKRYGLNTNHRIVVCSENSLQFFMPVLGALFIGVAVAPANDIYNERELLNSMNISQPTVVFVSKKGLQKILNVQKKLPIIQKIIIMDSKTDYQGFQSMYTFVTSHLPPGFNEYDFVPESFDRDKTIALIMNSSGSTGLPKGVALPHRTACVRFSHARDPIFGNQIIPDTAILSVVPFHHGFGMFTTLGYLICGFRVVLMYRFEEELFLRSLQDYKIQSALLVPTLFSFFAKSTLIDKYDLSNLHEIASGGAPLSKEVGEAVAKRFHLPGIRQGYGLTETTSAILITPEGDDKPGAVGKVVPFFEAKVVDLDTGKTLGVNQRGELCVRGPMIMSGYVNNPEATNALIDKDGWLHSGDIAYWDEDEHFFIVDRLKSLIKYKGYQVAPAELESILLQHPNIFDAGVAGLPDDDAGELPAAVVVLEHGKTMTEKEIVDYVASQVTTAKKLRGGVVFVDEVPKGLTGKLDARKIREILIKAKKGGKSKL

SMILES	Potency
COc1ccc2nc(NC(=O)CCc3ccc(OC)c(OC)c3)sc2c1	inactive
Cc1ccc(C(=O)Nc2ccc(C(=O)O)cc2)cc1S(=O)(=O)Nc1ccccc1	inactive
COc1ccc(-c2nc3ccccc3s2)cc1NC(=O)c1ccc(F)cc1	inactive
CC(C)c1ccc(C(=O)Nc2ccc(-c3nc4ccccc4s3)c(Cl)c2)cc1	inactive
COc1ccc(-c2nc3ccccc3s2)cc1O	14.2 µM (active)
COc1ccc2nc(NC(=O)c3ccc(S(=O)(=O)N4CCCC(C)C4)cc3)sc2c1 (stereo unspecified)	inactive
Cc1ccc2nc(-c3ccc(N)cc3)sc2c1	1.42 µM (active)
Cc1ccc2sc(-c3ccc(NC(=O)c4cc(-n5cnnc5)ccc4Cl)cc3)nc2c1	14.2 µM (active)
Cc1ccc2sc(-c3ccc(N)cc3)nc2c1	0.356 µM (active)
O=C(O)c1cccc(NC(=O)c2cccc(S(=O)(=O)Nc3cccc(F)c3)c2)c1	inactive
O=C(O)c1cccc(NC(=O)c2cccc(NC(=O)C3CCCO3)c2)c1 (stereo unspecified)	inactive
COc1ccc(C(=O)Nc2ccccc2-c2nc3ccccc3s2)c(OC)c1	inactive
CCOc1ccc2nc(NC(=O)c3cccnc3)sc2c1	3.56 µM (active)
CC(=O)Nc1cccc(-c2nc3ccccc3s2)c1C	inactive
O=C(Nc1ccccc1C(=O)O)c1cccc(NC(=O)c2ccccc2Cl)c1	inactive
O=C(O)c1ccc(NC(=O)c2cccc(NC(=O)c3cccs3)c2)cc1	inactive
